Laboratory results from the supplement of paper PMC12645437, “Orthogonal IMiD-Degron Pairs Induce Selective Protein Degradation in Cells” (ACS Chemical Biology, 2025).
In all, about 8,300 sequences were measured (“log2 fold change of degron read counts, EGFP-low vs EGFP+ sorted cells (limma voom), compound-induced degradation”: median about -1.1, highest 2% from about 3.2 on). The entries come from a sample that favours the highest values as a whole.

Target: T1, CRBN, Q96SW2
T1 chain: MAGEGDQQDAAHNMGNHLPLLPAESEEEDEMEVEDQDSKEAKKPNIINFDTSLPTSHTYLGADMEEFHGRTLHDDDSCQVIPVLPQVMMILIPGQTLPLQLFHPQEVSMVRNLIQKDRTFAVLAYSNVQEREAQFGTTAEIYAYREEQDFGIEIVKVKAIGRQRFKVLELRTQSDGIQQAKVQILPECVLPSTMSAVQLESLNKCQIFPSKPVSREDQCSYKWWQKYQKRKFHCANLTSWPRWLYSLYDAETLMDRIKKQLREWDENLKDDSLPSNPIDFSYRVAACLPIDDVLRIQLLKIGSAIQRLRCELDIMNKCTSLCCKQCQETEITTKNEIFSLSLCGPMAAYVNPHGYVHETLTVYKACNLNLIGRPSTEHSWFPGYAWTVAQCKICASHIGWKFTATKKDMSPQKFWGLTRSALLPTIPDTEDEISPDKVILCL
Test: log2 fold change of degron read counts, EGFP-low vs EGFP+ sorted cells (limma voom), compound-induced degradation; higher = more compound-induced degradation of the degron-EGFP fusion; degrons are variants of IKZF1/3 zinc finger 2; compound dose not given here
Conditions: Jurkat, 18 h

[1] = compound: compound 19 (5-tert-butyl-thalidomide)
[2] = compound: compound 22 (5-morpholino-thalidomide)
[3] = compound: compound 33 (diphenyl IMiD analogue)
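Note: pooled lentiviral library of zinc finger degron-EGFP fusions in mCherry-positive Jurkat cells, FACS-sorted after compound exposure, with degron abundance counted by next-generation sequencing.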

In the case of FICNQCGRSFTQKGNLLRHIKL [46F_47I_49N_50Q_52G_53R_54S_55F_67L_, Q9UKT9], the “log2 fold change of degron read counts” value [1] is reported as -3.32, the “log2 fold change of degron read counts” value [2] is reported as -3.15 and the “log2 fold change of degron read counts” value [3] is reported as -3.35. For the same sequence, the “log2 fold change of degron read counts” value (compound: thalidomide) was -3.61.

In the case of FACEQCGAKFTQKGNLLRHIKL [46F_47A_49E_50Q_52G_53A_54K_55F_67L_, Q9UKT9], the “log2 fold change of degron read counts” value [1] is reported as 1.9, the “log2 fold change of degron read counts” value [2] is reported as -1.51 and the “log2 fold change of degron read counts” value [3] is reported as -3.24. For the same sequence, the “log2 fold change of degron read counts” value (compound: thalidomide) was -1.44.

In the case of LTCEICGFECTQKGNLLRHIKL [46L_47T_49E_50I_52G_53F_54E_55C_67L_, Q9UKT9], the “log2 fold change of degron read counts” value [1] is reported as -0.328, the “log2 fold change of degron read counts” value [2] is reported as 0.102 and the “log2 fold change of degron read counts” value [3] is reported as -0.375. The “log2 fold change of degron read counts” value (compound: thalidomide) was 0.759.

For FSCPICGHVFTQKGNLLRHIKL [46F_47S_49P_50I_52G_53H_54V_55F_67L_, Q9UKT9], the “log2 fold change of degron read counts” value [1] was -2.55, the “log2 fold change of degron read counts” value [2] was -2.29 and the “log2 fold change of degron read counts” value [3] was -1.52. For the same sequence, the “log2 fold change of degron read counts” value (compound: thalidomide) was -1.64.

For FLCDVCGAKFTQKGNLLRHIKL [46F_47L_49D_50V_52G_53A_54K_55F_67L_, Q9UKT9], the “log2 fold change of degron read counts” value [1] was -1.99, the “log2 fold change of degron read counts” value [2] was -3.99 and the “log2 fold change of degron read counts” value [3] was -1.78. For the same sequence, the “log2 fold change of degron read counts” value (compound: thalidomide) was -0.928.

With FLCEICGHCFTQKGNLLRHIKL [46F_47L_49E_50I_52G_53H_54C_55F_67L_, Q9UKT9] the “log2 fold change of degron read counts” value [1] was -3.3, the “log2 fold change of degron read counts” value [2] was -3.75 and the “log2 fold change of degron read counts” value [3] was -3.16. For the same sequence, the “log2 fold change of degron read counts” value (compound: thalidomide) was -2.4.

With FMCEICGHTFTQKGNLLRHIKL [46F_47M_49E_50I_52G_53H_54T_55F_67L_, Q9UKT9] the “log2 fold change of degron read counts” value [1] was -3.32, the “log2 fold change of degron read counts” value [2] was -4.22 and the “log2 fold change of degron read counts” value [3] was -2.78. The “log2 fold change of degron read counts” value (compound: thalidomide) was -3.14.

In the case of LICPICGFRCTQKGNLLRHIKL [46L_47I_49P_50I_52G_53F_54R_55C_67L_, Q9UKT9], the “log2 fold change of degron read counts” value [1] is reported as 0.753, the “log2 fold change of degron read counts” value [2] is reported as 2.24 and the “log2 fold change of degron read counts” value [3] is reported as 1.19. For the same sequence, the “log2 fold change of degron read counts” value (compound: thalidomide) was 2.84.

For LWCPICGFRCTQKGNLLRHIKL [46L_47W_49P_50I_52G_53F_54R_55C_67L_, Q9UKT9], the “log2 fold change of degron read counts” value [1] was 3.02, the “log2 fold change of degron read counts” value [2] was 3.7 and the “log2 fold change of degron read counts” value [3] was 2.31. For the same sequence, the “log2 fold change of degron read counts” value (compound: thalidomide) was 2.05.

In the case of LWCPICGFNCTQKGNLLRHIKL [46L_47W_49P_50I_52G_53F_54N_55C_67L_, Q9UKT9], the “log2 fold change of degron read counts” value [1] is reported as 2.43, the “log2 fold change of degron read counts” value [2] is reported as 3.5 and the “log2 fold change of degron read counts” value [3] is reported as 2.36. The “log2 fold change of degron read counts” value (compound: thalidomide) was 1.53.

With LACPICGFNCTQKGNLLRHIKL [46L_47A_49P_50I_52G_53F_54N_55C_67L_, Q9UKT9] the “log2 fold change of degron read counts” value [1] was 2.23, the “log2 fold change of degron read counts” value [2] was 1.61 and the “log2 fold change of degron read counts” value [3] was 1.93. For the same sequence, the “log2 fold change of degron read counts” value (compound: thalidomide) was 1.49.

With LGCPICGFRCTQKGNLLRHIKL [46L_47G_49P_50I_52G_53F_54R_55C_67L_, Q9UKT9] the “log2 fold change of degron read counts” value [1] was 3.17, the “log2 fold change of degron read counts” value [2] was 2.04 and the “log2 fold change of degron read counts” value [3] was 0.549. For the same sequence, the “log2 fold change of degron read counts” value (compound: thalidomide) was 1.14.

In the case of LDCPICGFNCTQKGNLLRHIKL [46L_47D_49P_50I_52G_53F_54N_55C_67L_, Q9UKT9], the “log2 fold change of degron read counts” value [1] is reported as -0.713, the “log2 fold change of degron read counts” value [2] is reported as -1.04 and the “log2 fold change of degron read counts” value [3] is reported as -0.142. For the same sequence, the “log2 fold change of degron read counts” value (compound: thalidomide) was 0.706.

For FRCPICGAIFTQKGNLLRHIKL [46F_47R_49P_50I_52G_53A_54I_55F_67L_, Q9UKT9], the “log2 fold change of degron read counts” value [1] was -1.29, the “log2 fold change of degron read counts” value [2] was -0.543 and the “log2 fold change of degron read counts” value [3] was 0.89. For the same sequence, the “log2 fold change of degron read counts” value (compound: thalidomide) was 1.18.

FTCEQCGAQFTQKGNLLRHIKL [46F_47T_49E_50Q_52G_53A_54Q_55F_67L_, Q9UKT9] was tested, and the “log2 fold change of degron read counts” value [1] was -2.06, the “log2 fold change of degron read counts” value [2] was -1.12 and the “log2 fold change of degron read counts” value [3] was 0.532. The “log2 fold change of degron read counts” value (compound: thalidomide) was -0.012.

In the case of FFCPICGHVFTQKGNLLRHIKL [46F_47F_49P_50I_52G_53H_54V_55F_67L_, Q9UKT9], the “log2 fold change of degron read counts” value [1] is reported as -0.996, the “log2 fold change of degron read counts” value [2] is reported as -1.35 and the “log2 fold change of degron read counts” value [3] is reported as -1.19. The “log2 fold change of degron read counts” value (compound: thalidomide) was -1.12.

For FACPICGHTFTQKGNLLRHIKL [46F_47A_49P_50I_52G_53H_54T_55F_67L_, Q9UKT9], the “log2 fold change of degron read counts” value [1] was -2.03, the “log2 fold change of degron read counts” value [2] was -2.66 and the “log2 fold change of degron read counts” value [3] was -2.44. For the same sequence, the “log2 fold change of degron read counts” value (compound: thalidomide) was -2.56.

For FKCNVCGAVFTQKGNLLRHIKL [46F_47K_49N_50V_52G_53A_54V_55F_67L_, Q9UKT9], the “log2 fold change of degron read counts” value [1] was -2.44, the “log2 fold change of degron read counts” value [2] was -2.91 and the “log2 fold change of degron read counts” value [3] was -3.25. The “log2 fold change of degron read counts” value (compound: thalidomide) was -2.

For FCCEICGAHFTQKGNLLRHIKL [46F_47C_49E_50I_52G_53A_54H_55F_67L_, Q9UKT9], the “log2 fold change of degron read counts” value [1] was 2.06, the “log2 fold change of degron read counts” value [2] was 0.682 and the “log2 fold change of degron read counts” value [3] was 1.31. For the same sequence, the “log2 fold change of degron read counts” value (compound: thalidomide) was 1.03.

With FACEICGAHFTQKGNLLRHIKL [46F_47A_49E_50I_52G_53A_54H_55F_67L_, Q9UKT9] the “log2 fold change of degron read counts” value [1] was 3.32, the “log2 fold change of degron read counts” value [2] was 1.02 and the “log2 fold change of degron read counts” value [3] was 0.285. The “log2 fold change of degron read counts” value (compound: thalidomide) was -0.547.

In the case of FFCEICGAHFTQKGNLLRHIKL [46F_47F_49E_50I_52G_53A_54H_55F_67L_, Q9UKT9], the “log2 fold change of degron read counts” value [1] is reported as 3.34, the “log2 fold change of degron read counts” value [2] is reported as 3.33 and the “log2 fold change of degron read counts” value [3] is reported as 2.07. The “log2 fold change of degron read counts” value (compound: thalidomide) was 1.

In the case of FECEICGAHFTQKGNLLRHIKL [46F_47E_49E_50I_52G_53A_54H_55F_67L_, Q9UKT9], the “log2 fold change of degron read counts” value [1] is reported as -0.919, the “log2 fold change of degron read counts” value [2] is reported as -2.34 and the “log2 fold change of degron read counts” value [3] is reported as 1.1. The “log2 fold change of degron read counts” value (compound: thalidomide) was 1.26.

With FYCEICGAHFTQKGNLLRHIKL [46F_47Y_49E_50I_52G_53A_54H_55F_67L_, Q9UKT9] the “log2 fold change of degron read counts” value [1] was 3.61, the “log2 fold change of degron read counts” value [2] was 3.49 and the “log2 fold change of degron read counts” value [3] was 2.57. The “log2 fold change of degron read counts” value (compound: thalidomide) was 1.24.

For FWCEICGAHFTQKGNLLRHIKL [46F_47W_49E_50I_52G_53A_54H_55F_67L_, Q9UKT9], the “log2 fold change of degron read counts” value [1] was 3.45, the “log2 fold change of degron read counts” value [2] was 3.78 and the “log2 fold change of degron read counts” value [3] was 2.18. For the same sequence, the “log2 fold change of degron read counts” value (compound: thalidomide) was 1.05.

FQCEICGAHFTQKGNLLRHIKL [46F_47Q_49E_50I_52G_53A_54H_55F_67L_, Q9UKT9] was tested, and the “log2 fold change of degron read counts” value [1] was -0.0399, the “log2 fold change of degron read counts” value [2] was 0.799 and the “log2 fold change of degron read counts” value [3] was 0.886. For the same sequence, the “log2 fold change of degron read counts” value (compound: thalidomide) was 3.17.

In the case of FTCEICGAHFTQKGNLLRHIKL [46F_47T_49E_50I_52G_53A_54H_55F_67L_, Q9UKT9], the “log2 fold change of degron read counts” value [1] is reported as 0.467, the “log2 fold change of degron read counts” value [2] is reported as 0.746 and the “log2 fold change of degron read counts” value [3] is reported as 1.69. For the same sequence, the “log2 fold change of degron read counts” value (compound: thalidomide) was 2.11.

For FNCEICGAHFTQKGNLLRHIKL [46F_47N_49E_50I_52G_53A_54H_55F_67L_, Q9UKT9], the “log2 fold change of degron read counts” value [1] was 2.65, the “log2 fold change of degron read counts” value [2] was 0.0954 and the “log2 fold change of degron read counts” value [3] was -0.0262. The “log2 fold change of degron read counts” value (compound: thalidomide) was -0.422.

For FICEICGAHFTQKGNLLRHIKL [46F_47I_49E_50I_52G_53A_54H_55F_67L_, Q9UKT9], the “log2 fold change of degron read counts” value [1] was -0.091, the “log2 fold change of degron read counts” value [2] was 1.87 and the “log2 fold change of degron read counts” value [3] was 1.79. For the same sequence, the “log2 fold change of degron read counts” value (compound: thalidomide) was 2.1.

With FMCEICGAHFTQKGNLLRHIKL [46F_47M_49E_50I_52G_53A_54H_55F_67L_, Q9UKT9] the “log2 fold change of degron read counts” value [1] was -0.196, the “log2 fold change of degron read counts” value [2] was -0.917 and the “log2 fold change of degron read counts” value [3] was 1.94. The “log2 fold change of degron read counts” value (compound: thalidomide) was 0.547.

FLCEICGAHFTQKGNLLRHIKL [46F_47L_49E_50I_52G_53A_54H_55F_67L_, Q9UKT9] was tested, and the “log2 fold change of degron read counts” value [1] was 0.729, the “log2 fold change of degron read counts” value [2] was -1.66 and the “log2 fold change of degron read counts” value [3] was 0.445. The “log2 fold change of degron read counts” value (compound: thalidomide) was 0.792.
